Consider 17 compounds from PubChem BioAssay.

Structures are written as SMILES.

The subject of test [1] is Human papillomavirus type 1a protein E7 (residues 44-93). Kind of test: HPV1a E7 fragment binders on microarrays, primary screen, biochemical, small-molecule microarray, residues 44-93, 635 nm fluorescence (AID 1108).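 Further: E7 fragment applied at 1 µg/mL in TBST for 1 h at 4 C; score combines spot fluorescence with its signal to noise ratio.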 The following applies: small-molecule microarray binding, fluorescence 635 nm; higher = more signal.
Test [2] in a line: modulators of HCV replicon luciferase signal, primary screen, HCV replication inhibitor project, Huh7 cells, luciferase reporter (AID 1109).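 Further: huh7 hepatoma cells harbouring a luciferase neomycin HCV replicon reporter; luciferase luminescence as measure of HCV replicon replication; test concentration not given here.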 The following applies: 48 h, higher = more signal.
In test [3] the target is Left-right determination factor 2 (Homo sapiens) (UniProt O00292). Kind of test: LEFTY2 binders on small-molecule microarrays, primary screen, biochemical, small-molecule microarray, 635 nm fluorescence scan (AID 1110). The following applies: LEFTY2 binding, higher = more signal.
Chain of Left-right determination factor 2 (Homo sapiens) (O00292 whole entry, looked up): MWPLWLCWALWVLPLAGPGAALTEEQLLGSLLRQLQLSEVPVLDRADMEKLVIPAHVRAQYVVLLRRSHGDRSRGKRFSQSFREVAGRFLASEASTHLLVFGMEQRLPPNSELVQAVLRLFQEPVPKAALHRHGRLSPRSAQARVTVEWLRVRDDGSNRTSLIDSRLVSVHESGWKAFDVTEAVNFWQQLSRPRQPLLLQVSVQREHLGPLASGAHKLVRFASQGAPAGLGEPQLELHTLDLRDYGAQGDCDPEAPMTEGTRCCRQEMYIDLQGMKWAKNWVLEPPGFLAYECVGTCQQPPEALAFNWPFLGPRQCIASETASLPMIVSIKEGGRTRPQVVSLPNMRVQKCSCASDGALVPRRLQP
The target in test [4] is Calmodulin-1 (Homo sapiens) (UniProt P0DP23). Kind of test: CALM1 binders on microarrays, EGTA buffer, profiling panel, biochemical, small-molecule microarray, Cy5-labelled CALM1 (AID 1111).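 Further: labelled calmodulin applied in Tris saline Tween buffer holding calcium plus EGTA and DTT.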 The following applies: Cy5-CALM1 binding fluorescence, higher = more signal.
Test [5] has the same target. The test can be described thus: calcium-bound CALM1 binders on microarrays, profiling panel, artefact control for SMM control-protein annotation, biochemical, small-molecule microarray, Cy5-labelled CALM1, plus calcium (AID 1112).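 Further: score merges spot fluorescence with signal to noise from triplicate slides.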 The following applies: Cy5-CALM1 binding fluorescence, higher = more signal.
Test [6] is described as follows: small-molecule microarray binders of probe aWnt5a, primary screen, biochemical, biotinylated probe, 635/667 nm fluorescence (AID 1113).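 Further: score merges 667 nm fluorescence intensity with signal-to-noise per printed feature.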 The following applies: higher = more signal.
Test [7] is described as follows: small-molecule microarray binders of probe aShh, primary screen, biochemical, biotinylated probe, 635/667 nm fluorescence (AID 1114).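 Further: probe is biotin-labelled aShh protein from a stem cell growth factor screen; measures binding of labelled protein to compounds printed on the slide; score merges feature fluorescence at 667 nm with signal-to-noise.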 The following applies: higher = more signal.
Test [8] can be described thus: small-molecule microarray binders of probe aNog, primary screen, biochemical, biotinylated probe, 635/667 nm fluorescence (AID 1115).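 Further: probe is biotinylated aNog protein used at 0.15 µg/mL for 1 h at 4 C; z-score combines 667 nm fluorescence of each spot with its signal to noise.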 The following applies: higher = more signal.
Test [9] has as its target Torsin-1A-interacting protein 1 (Homo sapiens) (UniProt Q5JTV8). The test can be described thus: LAP1 binders from COS7 cell lysate, primary screen, small-molecule microarray, 635/667 nm fluorescence (AID 1116). The following applies: COS7-hLAP1 lysate binding, 635 nm fluorescence, higher = more signal.
The target in test [10] is Alpha-bungarotoxin (Bungarus multicinctus) (UniProt P60615). The test can be described thus: alpha-bungarotoxin binders on microarray, profiling panel, artefact control for SMM control protein annotation, biochemical, small-molecule microarray, Alexa647 label, 635/667 nm fluorescence (AID 1117). The following applies: alpha-BTX-A647 binding fluorescence, higher = more signal.
Chain of Alpha-bungarotoxin (Bungarus multicinctus) (P60615 whole entry, looked up): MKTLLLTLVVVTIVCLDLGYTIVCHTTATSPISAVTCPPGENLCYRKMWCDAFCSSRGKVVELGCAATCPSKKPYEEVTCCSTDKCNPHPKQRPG

Chain of Torsin-1A-interacting protein 1 (Homo sapiens) (Q5JTV8 whole entry, looked up): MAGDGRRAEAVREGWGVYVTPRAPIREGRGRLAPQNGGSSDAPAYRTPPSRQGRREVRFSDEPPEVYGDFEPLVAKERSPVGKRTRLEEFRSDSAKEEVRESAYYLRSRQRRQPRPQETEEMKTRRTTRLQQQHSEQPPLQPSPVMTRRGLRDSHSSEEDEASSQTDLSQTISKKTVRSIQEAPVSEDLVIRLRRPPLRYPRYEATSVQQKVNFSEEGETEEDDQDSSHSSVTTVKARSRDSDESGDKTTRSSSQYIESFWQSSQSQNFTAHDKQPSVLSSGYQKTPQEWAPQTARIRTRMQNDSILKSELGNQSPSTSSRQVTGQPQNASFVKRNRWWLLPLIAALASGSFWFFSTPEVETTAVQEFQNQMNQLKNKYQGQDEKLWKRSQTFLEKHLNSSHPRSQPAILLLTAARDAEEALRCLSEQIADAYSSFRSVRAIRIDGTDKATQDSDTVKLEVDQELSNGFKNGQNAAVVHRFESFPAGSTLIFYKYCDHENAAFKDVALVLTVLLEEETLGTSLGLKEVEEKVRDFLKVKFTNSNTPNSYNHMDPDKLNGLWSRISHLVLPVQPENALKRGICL

For `C=C(C)[C@@H]1CC=C(C(O)C2C=CC3C(=O)N(C)C(=O)C3N2Nc2ccc([N+](=O)[O-])cc2[N+](=O)[O-])CC1` (stereo not given in full), the composite z-score was determined as 1.45 in test [1]; 0.265 in test [3]; 0.79 in test [4]; 0.441 in test [5]; 0.101 in test [6]; 0.302 in test [7]. Also, the composite z-score worked out at 1.46 in [8], 0.958 in test [9] and 1.95 in test [10]. The compound further came in with a z-score in test [2] of -0.44.
`O=C1NC(=O)C2C1C=CC(C(O)c1ccc(B(O)O)cc1)N2Nc1ccc(Cl)cc1Cl` (stereo not given): the composite z-score in test [1] was -0.181; in test [3] it was -0.401; in [4], 0.524; in test [5], 0.0583; in test [6], -0.0721; in [7], -0.181. The composite z-score came out at 0.682 in [8], 0.392 in test [9] and 0.869 in test [10]. Besides, the z-score in test [2] was -0.693.
With `COc1ccc(C(=O)Nc2cccc(CN3C(=O)[C@]4(O[C@H](CC(=O)N5Cc6ccccc6C[C@H]5CO)[C@@H]([Si](C)(C)c5ccc(OC)cc5)[C@@H]4C)c4ccccc43)c2)cc1`, the composite z-score in test [1] is 1.23; in test [3], 1.05; in [4], 0.219; in test [5] it was -0.763; in test [6] it was 0.0194; in test [7], 0.0639. Besides, the values for the composite z-score in test [8], in test [9] and in test [10] were 0.0811, 0.711 and 1.12, respectively. This compound returned a z-score in test [2] of -3.44.
Regarding `COC(=O)C(CC#Cc1ccc2c(c1)[C@]1(C(=O)N2)[C@H](c2ccc(OCCO)cc2)N2[C@H](c3ccccc3)[C@H](c3ccccc3)OC(=O)[C@H]2[C@@H]1C(=O)N1CCCCCCC1)C(=O)OC`, the composite z-score in test [1] is 1.32; in [3], 1.62; in [4] it was 2.73; in [5], 1.29; in test [6] it was 1.25; in test [7], 2.81. Further, the composite z-score in [8] was 2.33; in test [9], 4.91; in [10], 2.62. The compound also had a z-score in [2] of -0.851.
Turning to `COC(=O)[C@@]1(Cc2ccc(F)cc2)[C@H]2c3cc(C(=O)N4CCCC4)n(Cc4cc(F)cc5c4OCOC5)c3C[C@H]2CN1C(=O)c1ccccc1`, the composite z-score in test [1] was -0.0014; in test [3], -0.285; in [4], 1.37; in test [5], 1.05; in test [6], 0.179; in test [7] it was 0.184. For the same compound, the composite z-score in test [8] is -0.694; in test [9], -0.415; in test [10], 0.92. This compound had a z-score in test [2] of -2.1.
With `O=C1O[C@H](c2ccccc2)[C@H](c2ccccc2)N2[C@H]1[C@@H](C(=O)N1CCN(c3ncccn3)CC1)[C@]1(C(=O)Nc3ccc(C#CCCO)cc31)[C@H]2c1ccc(O)cc1`, the composite z-score was 1.08 in test [1]; -0.379 in [3]; 0.562 in test [4]; 0.323 in test [5]; 0.0215 in test [6]; 0.0684 in test [7]. The composite z-score in [8] was -0.0927; in test [9] it was 0.516; in test [10], 1.55. In test [2], this compound displayed a z-score of -1.38.
Turning to `CC(C)(C)N1CC=CC23O[C@@H]4C=CCCOC(=O)C4[C@H]2C(=O)N(CCCCCCO)[C@@H]3C1=O` (stereo not given in full), the composite z-score in [1] is 0.315; in [3], -0.807; in [4], -0.338; in [5] it was 0.195; in test [6], -0.167; in test [7] it was -0.352. Moreover, the results for the composite z-score in [8], in test [9] and in test [10] were -0.0207, 0.348 and 1.07, respectively. The compound also yielded a z-score in [2] of 0.0358.
Consider `COc1ccc([Si](C)(C)[C@@H]2[C@@H](CC(=O)N(CCO)Cc3ccccc3)O[C@]3(C(=O)N(Cc4ccc(I)cc4)c4ccccc43)[C@H]2C)cc1`, for which the composite z-score in test [1] was 0.684; in [3], 0.792; in test [4] it was 1.61; in [5], 0.54; in test [6], -0.0718; in test [7], 0.531. Also, the composite z-score is -0.0815 in test [8], 1.23 in test [9] and 0.375 in [10]. This compound registered a z-score in test [2] of -4.03.
For the compound `CC1CC/C=C\[C@H]2OC34C=CCN(c5ccc(Cl)cc5)C(=O)[C@H]3N(CCCCCCO)C(=O)[C@]4(C)C2C(=O)O1` (stereo not given in full), the composite z-score is 0.0258 in test [1]; -1.56 in [3]; -0.249 in test [4]; 0.864 in [5]; -0.262 in [6]; -0.138 in test [7]. Moreover, the composite z-score in [8] was 0.0112; in test [9], -0.377; in test [10] it was -0.856. Also, the z-score in [2] was -0.0973.
`COc1ccc([Si](C)(C)[C@H]2[C@H](CC(=O)N3Cc4ccccc4C[C@H]3CO)O[C@@]3(C(=O)N(C)c4ccccc43)[C@@H]2C)cc1`: the composite z-score in test [1] was 1.42; in test [3], 0.77; in test [4] it was 0.125; in test [5], -1.29; in test [6] it was -0.124; in [7], -0.0146. In addition, the composite z-score was -0.299 in test [8], 0.712 in [9] and 2.48 in [10]. The compound further came in with a z-score in [2] of -4.34.
Regarding `C[N+](C)(C)CCCCNC(=O)[C@H]1C[C@H]2C(=O)N[C@@H](Cc3ccccc3)C(=O)N2[C@H]1c1cccc(OCCO)c1`, the composite z-score in test [1] was -0.365; in [3] it was 1.34; in test [4] it was -1.14; in test [5], -1.7; in test [6], -0.0495; in test [7], 0.151. The composite z-score in [8] was -0.456; in test [9], 1.17; in test [10], -0.245. This compound also showed a z-score in [2] of -0.741.
Turning to `NC(=O)N1C(=O)C2C(C1=O)C1C=C(CCCO)C2C(c2ccc(CN3CCCC3)cc2)N1Cc1cc2c(cc1Br)OCO2` (stereo not given), the composite z-score in test [1] is -1.36; in test [3] it was 0.943; in test [4] it was -0.666; in [5], -0.361; in test [6], -0.128; in test [7], 0.0796. Also, the figures for the composite z-score in test [8], in test [9] and in test [10] were -0.252, 0.187 and -0.493, respectively. Moreover, the z-score in test [2] is -1.51.
For `C=CCC(OC(C)=O)[C@@H]1[C@@H](N(Cc2ccc(-c3ccccc3)cc2)C(=O)c2cccc3ccccc23)c2cc(OCCCO)ccc2N1C(=O)Cc1ccc(OC)cc1` (stereo not given in full), the composite z-score was -0.69 in [1]; -0.526 in [3]; -0.424 in test [4]; 0.618 in test [5]; -0.0405 in [6]; -0.0293 in test [7]. The composite z-score is -0.202 in test [8], -0.278 in test [9] and 0.313 in test [10]. Moreover, in [2], the z-score is -0.235.
With `C=C(COC)C(=O)CC[C@@H](OC(=O)c1ccccc1-c1ccccc1C(=O)O)c1ccc(OCCO)cc1`, the composite z-score in test [1] is -0.0675; in [3] it was 0.079; in test [4], -0.601; in test [5] it was -0.942; in [6], -0.145; in [7] it was -0.304. Moreover, the composite z-score in test [8] was 0.338; in [9], 1.21; in test [10], -0.0978. In addition, in test [2], the z-score was -1.88.
For the compound `Cc1ccc(S[C@]2(C(=O)NCCCN(C)C)CC(=O)N(C3Cc4ccccc4C3)[C@@H]2c2ccc(CO)cc2I)cc1`, the composite z-score is 0.257 in test [1]; -1.11 in test [3]; 0.0811 in test [4]; -0.358 in [5]; 0.0792 in [6]; 0.207 in test [7]. Also, the composite z-score in [8] is -0.291; in test [9], 0.157; in test [10], 0.651. Besides, the z-score in test [2] was -2.83.
Turning to `COc1ccc(C(=O)Nc2ccc(CN3C(=O)[C@@]4(O[C@@H](CCn5cc(CCO)nn5)[C@H]([Si](C)(C)c5ccc(OC)cc5)[C@H]4C)c4ccccc43)cc2)cc1`, the composite z-score in [1] was 1.33; in [3], 0.904; in test [4] it was -0.0429; in test [5], -0.668; in test [6], 0.0433; in [7] it was -0.0146. In addition, the composite z-score in [8] came to 0.0117; in test [9] it was 1.09; in test [10], 0.829. This compound showed a z-score in test [2] of -5.11.
For `CC(C)C[C@@H]1NC(=O)[C@@H]2C[C@H](C(=O)NCCCCCCNC(=O)CS)[C@H](c3cccc(OCCO)c3)N2C1=O`, the composite z-score was found to be 1.47 in test [1]; 0.622 in test [3]; 1.03 in [4]; 0.264 in test [5]; 0.0375 in [6]; 0.0611 in [7]. Moreover, the composite z-score is -0.0172 in test [8], 1.06 in test [9] and 2.02 in [10]. This compound registered a z-score in [2] of -0.319.
